# According to ChEMBL document CHEMBL4513216, “Probing the Open Global Health Chemical Diversity Library for Multistage-Active Starting Points for Next-Generation Antimalarials” (ACS Infect Dis, 2020):
# Screen size: about 69,000 compounds; about 8,600 (12%) showed an effect of 50% or more. The sample as a whole holds a higher share of strong results than the screen did.
# Tested on: Plasmodium berghei
# Test: Screen against P. berghei liver stage (PbLuc), transformed with Luciferase, at 10uM
# Format: functional, HepG2
# Conditions: tested at 10 uM
row,Compound,INHIBITION
1,CC(=O)N1N=C(c2ccco2)OC1C(=O)N(C)CCc1ccccc1 (stereo unspecified),24.3%
2,CN1CCOC(C)(C(=O)N2CCSCC2)C1 (stereo unspecified),18.3%
3,COCCn1c2c(ccc1=O)CCN(C(=O)NC1CC1)CC2,-3.26%
4,CNc1nc2c(s1)C(c1c(Cl)cccc1Cl)CC(=O)N2 (stereo unspecified),15%
5,Cc1ccc(CN2CCC3(CC(=O)N(c4cccc(F)c4)C3)C2)o1 (stereo unspecified),12%
6,CCOCCCNC(=O)NC(C)c1ccc(-n2cncn2)cc1 (stereo unspecified),-31.4%
7,Cn1cc(CC2CCN(C(=O)NCc3cn4ccsc4n3)C2)cn1 (stereo unspecified),19.7%
8,Cc1noc(C(C)N2CCN(CCOCC(F)(F)F)CC2)n1 (stereo unspecified),12.85%
9,Cc1cnn(CC2CN(CC(=O)N(C)Cc3ccccc3)CCO2)c1 (stereo unspecified),13.3%
10,COc1cc(S(=O)(=O)N2CCc3ccc(F)cc32)cc(C(=O)O)c1OC,42.9%
11,COc1ccccc1CN1C(=O)O[C@@H]2CN(C(C)C)C[C@@H]21,79.5%
12,Cc1cc(C)n(CCN2CCC(N(C)Cc3noc(C4CC4)n3)C2)n1 (stereo unspecified),68.5%
13,COc1cc(CNC(c2ccccc2)c2nccn2C)cc(OC)c1 (stereo unspecified),-76.15%
14,O=C1CC(c2ccsc2)c2snc(C(=O)O)c2N1 (stereo unspecified),72.6%
15,CCOC(=O)N[C@H]1C[C@@H](C(=O)NCCc2cccc(Cl)c2)N(C)C1,55%
16,Cc1cc(NCCc2nnc(N)s2)nc(-c2ccccc2)n1,-13.3%
17,CCCc1n[nH]c(C2CN(C(=O)c3cc(C4CC4)on3)CCO2)n1 (stereo unspecified),14%
18,Cc1ccccc1-n1ncc(C(C)N)c1C (stereo unspecified),58.4%
19,CC1CN(CC(=O)NC2CCOCC2)CCN1Cc1nccn1C (stereo unspecified),29.305%

row,Compound,INHIBITION
1,O=S(=O)(Cc1ccccc1F)NCCCN1CCCCC1,36.3%
2,CSc1ccc(CN(C)C(=O)c2cc3c([nH]c2=O)CCCC3=O)cc1,7.99%
3,COCc1cnc2n1CCN(C(=O)c1ocnc1C)C2C (stereo unspecified),20.5%
4,Cc1cc(C)c(CNC(=O)NCC2Cc3ccccc32)c(=O)[nH]1 (stereo unspecified),0.342%
5,O=C(NCc1cc[nH]n1)NC1CCCN(c2ncccn2)C1 (stereo unspecified),-0.79%
6,CN(C)CCN1CCC2(CCCN(Cc3cccn3C)C2)C1=O (stereo unspecified),33.1%
7,CCc1ccccc1CNC(=O)NCc1cnn(C)c1,13.9%
8,Cc1ccc(CN2CCCn3c(nc(Cn4ccnc4)cc3=O)C2)o1,10%
9,COc1c(C2CCCN2CC(=O)Nc2cccnc2)c(C)nn1C (stereo unspecified),19.4%
10,COc1cc(C2Nc3cc(Cl)ccc3C3=NCCN32)cc(OC)c1OC (stereo unspecified),38.8%
11,O=C(NC[C@H]1OC[C@@H](NCc2ccccc2F)[C@@H]1O)Nc1ccccc1,-13.4%
12,Cc1ccc(CN2CCC3(CC2)CCN(Cc2ccco2)CC3)cc1,-13.7%
13,CCCNc1nnc(S(=O)(=O)CCOCC)s1,5.05%
14,O=C(NCCCN1CCOCC1)c1ccc(-n2ccc3ccccc32)s1,29.3%
15,Cc1ncncc1C(=O)N1CCCC(n2cccn2)C1 (stereo unspecified),2.97%
16,COC(=O)[C@H](C)NC(=O)Cn1ccc2ccc(F)cc21,50.8%
17,Cc1cc(C(=O)N2C[C@@H]3CC[C@H]2CN(C)C3)ccc1Cl,18.2%
18,COCCNC(=O)C1CC(=O)N(c2n[nH]c3cccc(F)c23)C1 (stereo unspecified),-23.7%
19,c1csc(CN2C[C@@H]3OCCN(CC4CCCO4)[C@@H]3C2)c1 (stereo partly specified),-21.5%

row,Compound,INHIBITION
1,CC(=O)c1ccc(C(=O)N2C[C@H]3CC[C@@H](C2)N(Cc2ccccc2)C3)s1,-52.1%
2,CCC1=N[C@@]2(CC[C@@H]3CN(C(=O)Nc4ccccc4)C[C@@H]32)C(=O)N1CC,8.67%
3,CC(C)OCCCNC(=O)CN1CCN(c2nccs2)CC1,-20.5%
4,CC(C)CC(CC(C)C)NC(=O)c1ccn(C)c(=O)c1,1.51%
5,CCN(CC1CCCO1)C(=O)Nc1cc(C(N)=O)ccc1OC (stereo unspecified),2.3%
6,O=C(C1CCCCC1)N1CCC2(COc3ncccc3S(=O)(=O)N2)C1 (stereo unspecified),50.7%
7,CN(C)[C@@H]1CO[C@H](CNC(=O)c2cccs2)[C@H]1O,44.1%
8,c1cncc(CNCc2cccs2)c1,6.26%
9,Cc1c(S(=O)(=O)N(CCc2ccccc2)Cc2ccn(C)n2)cnn1C,41.9%
10,Cc1ncsc1CN1CCn2c(COc3cccnc3)cnc2C1C (stereo unspecified),58.7%
11,Cc1nc(CN(C)C2CCCN(c3cccnn3)C2)oc1C (stereo unspecified),-21.8%
12,Cc1nc(O)ccc1C(=O)NCc1ncccc1F,12.6%
13,CC(C(=O)N1CCCN(Cc2ccc(C#N)cc2)CC1)n1cccn1 (stereo unspecified),19.583%
14,CCCc1nc(C)c(C(=O)NCCn2ccnc2)s1,51%
15,CN(Cc1ccccc1CNC(=O)C1CNC(=O)N1)C1CCCCC1 (stereo unspecified),57.7%
16,NC(=O)C1CCN(CC(=O)NCCn2cc(Cl)cn2)CC1,45.2%
17,Cc1cc(F)ccc1CN1CCC(O)(CN2CCCCC2)C1 (stereo unspecified),-10.4%
18,Cc1ccc(CN2C[C@@H]3CCCO[C@@H]3[C@H](NS(C)(=O)=O)C2)o1,46.6%
